PubChem BioAssay (NCI)
Where “and” joins values, the source holds several entries; their conditions need not be identical. Equal values may be shown once. The panel holds about 83,000 compounds, 20% with a hit somewhere; the sample as a whole holds those more often.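 The test compound was applied at a single concentration to cells in 96-well plates for 48 hours, and percent growth was recorded.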 Calls of active or inactive are those of the source. Rule for the calls: active = growth percent below 10; inactive = the rest.

Experiments:
Experiment in all cases: NCI-60 one-dose screen, 48 h (100 = growth as untreated, 0 = no growth, -100 = all killed)
Conditions in all cases: 10 µM unless noted
NCI-H23 lung = system: NCI-H23 lung
NCI-H226 lung = system: NCI-H226 lung
NCI-H322M lung = system: NCI-H322M lung
HOP-62 NSCLC = system: HOP-62 NSCLC
NCI-H460 lung = system: NCI-H460 lung
HOP-92 NSCLC = system: HOP-92 NSCLC
NCI-H522 lung = system: NCI-H522 lung
A549/ATCC NSCLC = system: A549/ATCC NSCLC
786-0 renal = system: 786-0 renal
COLO 205 colon = system: COLO 205 colon
DU-145 prostate = system: DU-145 prostate
K-562 leukemia = system: K-562 leukemia
MALME-3M melanoma = system: MALME-3M melanoma
MDA-MB-231 breast = system: MDA-MB-231 breast
RXF 393 renal = system: RXF 393 renal
SF-268 CNS = system: SF-268 CNS
SF-295 CNS = system: SF-295 CNS
SF-539 CNS = system: SF-539 CNS
UACC-257 melanoma = system: UACC-257 melanoma
M14 melanoma = system: M14 melanoma

Row | Structure (SMILES) | growth (NCI-H23 lung) | growth (NCI-H226 lung) | growth (NCI-H322M lung) | growth (HOP-62 NSCLC) | growth (NCI-H460 lung) | growth (HOP-92 NSCLC) | growth (NCI-H522 lung) | growth (A549/ATCC NSCLC) | growth (786-0 renal) | growth (COLO 205 colon) | growth (DU-145 prostate) | growth (K-562 leukemia) | growth (MALME-3M melanoma) | growth (MDA-MB-231 breast) | growth (RXF 393 renal) | growth (SF-268 CNS) | growth (SF-295 CNS) | growth (SF-539 CNS) | growth (UACC-257 melanoma) | growth (M14 melanoma)
1 | O=C(c1cccc(Br)c1)N1CCN(c2ccnc3cc(Cl)ccc23)CC1 | 79.7% (inactive) | 87.3% (inactive) | 92% (inactive) | 95.3% (inactive) | 100% (inactive) | 78.7% (inactive) | 45.1% (inactive) | 73.8% (inactive) | 71.9% (inactive) | 93.7% (inactive) | 93.3% (inactive) | 68.1% (inactive) | 94.3% (inactive) | 91.7% (inactive) | 87% (inactive) | 91.5% (inactive) | 87% (inactive) | 96.9% (inactive) | 85.8% (inactive) | 98.6% (inactive)
2 | C[C@]12CCc3c(ccc4cc(O)ccc34)[C@@H]1C[C@H](O)[C@@H]2O | 94.2% (inactive) | 94.7% (inactive) | 107% (inactive) | 91.7% (inactive) | 97.8% (inactive) | 85.6% (inactive) | 98.1% (inactive) | 106% (inactive) | 111% (inactive) | 109% (inactive) | 108% (inactive) | 105% (inactive) | 113% (inactive) | 79.9% (inactive) | 102% (inactive) | 103% (inactive) | 95.3% (inactive) | 102% (inactive) | 102% (inactive) | 103% (inactive)
3 | COc1cc(Nc2nc3ccccc3cc2C(=O)Nc2ccc(F)c(F)c2)cc(OC)c1OC | 9.57% (active) | 22.1% (inactive) | 53% (inactive) | 46% (inactive) | 9.51% (active) | 1.01% (active) | 20.4% (inactive) | 22.7% (inactive) | 34.5% (inactive) | 9.14% (active) | 30% (inactive) | 16.8% (inactive) | 51.5% (inactive) | 30.5% (inactive) | 68.3% (inactive) | 40.4% (inactive) | 14.2% (inactive) | 37.9% (inactive) | 52.3% (inactive) | 24.4% (inactive)
4 | CC12OC(CC(O)C1O)n1c3ccccc3c3c4c(c5c6ccccc6n2c5c31)C(=O)N(CCN1CCOCC1)C4=O (stereo not given) | -6.63% (active) | -35.6% (active) | 14.5% (inactive) | -11.7% (active) | -12.5% (active) | 19.6% (inactive) | -16.3% (active) | -31.8% (active) | 1.94% (active) | -2.3% (active) | 3.22% (active) | 7.56% (active) | -18% (active) | 44.2% (inactive) | -6.91% (active) | 17.9% (inactive) | -14.5% (active) | 6.03% (active) | 14.7% (inactive) | -3.54% (active)
5 | O=C(Oc1ccc(CO[N+](=O)[O-])cc1)c1ccccc1 | -71.1% (active) | -96.5% (active) | -88.1% (active) | -86.5% (active) | -65.3% (active) | -88% (active) | -67.2% (active) | -9.66% (active) | -87.7% (active) | -74.2% (active) | -94.6% (active) | -37.1% (active) | -69.9% (active) | -80.6% (active) | -86.2% (active) | -84.8% (active) | -91.9% (active) | -90% (active) | -78% (active) | -83% (active)
6 | Cc1c(CC(=O)OCCO)cc(-c2ccc(Cl)cc2)n1-c1ccccc1 | 82.3% (inactive) | 93.9% (inactive) | 106% (inactive) | 95% (inactive) | 104% (inactive) | 97.4% (inactive) | 82.6% (inactive) | 94% (inactive) | 102% (inactive) | 109% (inactive) | 102% (inactive) | 70.5% (inactive) | 103% (inactive) | 95.4% (inactive) | 107% (inactive) | 94.5% (inactive) | 96.6% (inactive) | 101% (inactive) | 98.9% (inactive) | 109% (inactive)
7 | C=C1C(=O)O[C@H]2[C@H]1CC/C(CNS(=O)(=O)c1ccc3ccccc3c1)=C\CC[C@@]1(C)O[C@@H]21 | -3.15% (active) | -25.4% (active) | 92.1% (inactive) | 78.4% (inactive) | 91.7% (inactive) | -29.6% (active) | -78.6% (active) | 69% (inactive) | -67% (active) | -84.5% (active) | -85% (active) | -19.3% (active) | -22.6% (active) | 2.57% (active) | -80.8% (active) | 51.4% (inactive) | 71.2% (inactive) | 9.99% (active) | -54.4% (active) | -32.6% (active)
8 | O=C1/C(=C/c2ccccc2[N+](=O)[O-])Cc2ccccc21 | 22.6% (inactive) and 59.2% (inactive) | 19.4% (inactive) | 65.2% (inactive) and 71.3% (inactive) | 57.6% (inactive) and 32.8% (inactive) | 7.04% (active) and 23.6% (inactive) | 51.9% (inactive) and 77.4% (inactive) | -88.7% (active) and -87.5% (active) | 41.4% (inactive) and -6.77% (active) | 45% (inactive) and 26.5% (inactive) | -74.9% (active) and 18.5% (inactive) | 32.7% (inactive) and 41.5% (inactive) | 10.5% (inactive) and 6.16% (active) | 23.7% (inactive) and 60.2% (inactive) | -9.95% (active) and 31.3% (inactive) | -4.67% (active) and -0.599% (active) | 66% (inactive) and 42.8% (inactive) | 23% (inactive) and 28.3% (inactive) | 24.2% (inactive) and 34.3% (inactive) | 64.4% (inactive) and 71.8% (inactive) | 42.7% (inactive) and 57.8% (inactive)
9 | CCOC(=O)c1cc2c(n1Cc1cc(OC)cc(OC)c1Br)-c1nc(NC(C)=O)sc1CCC2 | 73.2% (inactive) | 71.3% (inactive) | 80.2% (inactive) | 80.4% (inactive) | 82.2% (inactive) | 46.6% (inactive) | 53.5% (inactive) | 42.8% (inactive) | 78% (inactive) | 82.2% (inactive) | 89.3% (inactive) | 81.4% (inactive) | 122% (inactive) | 74.7% (inactive) | 61% (inactive) | 67.1% (inactive) | 76.4% (inactive) | 85.6% (inactive) | 53% (inactive) | 84.9% (inactive)
10 | O=C(/C=C/c1ccccc1)c1cccs1 | 94.1% (inactive) and 105% (inactive) | 103% (inactive) | 106% (inactive) | 98.7% (inactive) and 114% (inactive) | 93.3% (inactive) and 109% (inactive) | 79.3% (inactive) | 73.6% (inactive) and 94.2% (inactive) | 93.9% (inactive) and 94.3% (inactive) | 89.5% (inactive) and 94.2% (inactive) | 112% (inactive) and 120% (inactive) | 97.8% (inactive) and 93.1% (inactive) | 106% (inactive) and 71.2% (inactive) | 119% (inactive) | 111% (inactive) and 109% (inactive) | 106% (inactive) and 102% (inactive) | 98.4% (inactive) and 98.3% (inactive) | 97.7% (inactive) and 95.1% (inactive) | 105% (inactive) and 111% (inactive) | 96.3% (inactive) and 106% (inactive) | 98.1% (inactive) and 112% (inactive)
11 | CCN1CCN(C(=O)[C@]23CC[C@@H](C)[C@H](C)[C@@H]2C2=CC[C@@H]4[C@@]5(C)CCC(=O)C(C)(C)[C@@H]5CC[C@@]4(C)[C@]2(C)CC3)CC1 | 21.4% (inactive) | 35.7% (inactive) | 10.2% (inactive) | 9.82% (active) | -55.1% (active) | -5.58% (active) | -53.4% (active) | 19.9% (inactive) | -40.1% (active) | -50.9% (active) | 41.5% (inactive) | 2.78% (active) | -85.7% (active) | -28.6% (active) | -6.14% (active) | 39.7% (inactive) | 24.8% (inactive) | -79.8% (active) | -23.9% (active) | -41.6% (active)
12 | CCN(C(=O)N1CCN(c2cc3c(cc2F)c(=O)c(C(=O)O)cn3C2CC2)CC1)c1nc(-c2ccccc2)cs1 | 6.27% (active) | 20.9% (inactive) | 13.3% (inactive) | 36% (inactive) | 5.27% (active) | -18.4% (active) | -1.7% (active) | 12.4% (inactive) | 14.3% (inactive) | 64.1% (inactive) | 27.1% (inactive) | 13.8% (inactive) | 22.1% (inactive) | 5.26% (active) | 19.7% (inactive) | 25% (inactive) | 8.29% (active) | 8.47% (active) | 74.1% (inactive) | 22.9% (inactive)
13 | CCN1CCN(CC(=O)Nc2nc3ccc(NCc4ccc(C)cc4)cc3s2)CC1 | 72.6% (inactive) | 72% (inactive) | 87.6% (inactive) | 78.5% (inactive) | 44.5% (inactive) | 39% (inactive) | 93.7% (inactive) | 73.4% (inactive) | 68% (inactive) | 16.3% (inactive) | 84.3% (inactive) | -0.543% (active) | -41.5% (active) | 59.1% (inactive) | 56.1% (inactive) | 73.5% (inactive) | 88.2% (inactive) | 22.2% (inactive) | 34% (inactive) | -44% (active)
